Screening data (PubChem)
Casp7 inh: qHTS Assay for Allosteric/Competitive Inhibitors of Caspase-7; P55210; Potency, µM (series often up to 57.5 µM), inactives show at the top dose activity change, negative = inhibition, most hits filed as inhibitors; 0.02% of 75,000 active; recombinant caspase-7, Ac-DEVD-AFC fluorescence rate; AID 889, 2007; active = well fitted inhibition curve with a large enough effect in the main read-out, with a control signal flat, not every such curve was filed as active; inconclusive = small, poorly fitted or top-dose-only effect, or a change in a side signal; also: % of control where 0% means no effect
Target sequence (P55210 24-198 limits assumed): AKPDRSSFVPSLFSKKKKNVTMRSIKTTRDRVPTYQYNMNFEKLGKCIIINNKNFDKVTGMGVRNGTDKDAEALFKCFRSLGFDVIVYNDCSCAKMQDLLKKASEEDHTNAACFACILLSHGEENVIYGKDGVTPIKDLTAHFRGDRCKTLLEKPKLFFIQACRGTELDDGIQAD
Target sequence (P55210 207-303 limits assumed): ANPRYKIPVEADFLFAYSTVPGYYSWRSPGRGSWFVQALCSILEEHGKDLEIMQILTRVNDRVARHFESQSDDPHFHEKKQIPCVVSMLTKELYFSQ
ERK AVP inh: qHTS Assay for Inhibitors of the ERK Signaling Pathway using a Homogeneous Screening Assay; HEK293-V1b, vasopressin-stimulated pERK AlphaScreen; Potency, µM (top dose mostly 57.5 µM), for inactives: at the top dose activity, negative = inhibition, hits mostly inhibitors; 0.99% of 72,000 active; AID 995, 2007; also: % is scaled to controls: 0 for no effect and ±100 for the full control effect; nearly all actives have a fitted effect of over 55% in size
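HEK293 cells stably expressing V1b receptor, preincubated 30 min at 37 °C with compound, then stimulated 5 min with 25 nM vasopressin. Phospho-ERK by AlphaScreen SureFire after 5 h RT; normalized to DMSO and vasopressin; AC50 by Hill fit.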
ALOX15 inhib: qHTS Assay for Inhibitors of 15-hLO (15-human lipoxygenase); purified 15hLO-1, xylenol orange hydroperoxide absorbance; Potency, µM (highest dose often 57.1 µM), inactives show at the highest dose activity change, negative = inhibition, hits mostly inhibitors; 1.4% of 74,000 active; AID 887, 2007; also: % is scaled to controls: 0 for no effect and ±100 for the full control effect; nearly all actives have a fitted effect of over 55% in size
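Purified human 15hLO-1 (40 nM) in 25 mM Hepes pH 7.5, 0.01% Triton X-100, preincubated 15 min RT with compound, then 50 uM arachidonic acid for 6 min. Hydroperoxide read by ferrous/xylenol orange, 30 min; 573/405 nm absorbance ratio gave progress.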
TSHR agonist: qHTS Assay for Agonists of the Thyroid Stimulating Hormone Receptor; Potency, µM (titrated, usually from 57.1 µM), for the others: at the highest dose activation, actives largely listed as activators; 0.48% of 73,000 active; HEK293-CNG-TSHR cells (CNG channel as cAMP sensor), membrane potential dye, cAMP; AID 926, 2007; active = well fitted activation curve with a large enough effect in the main read-out, with a control signal flat, not every such curve was filed as active; inconclusive = small, poorly fitted or top-dose-only effect, or a change in a side signal; inactive = no such curve, though single readings can be large or run the other way; % of control where 0% means no effect;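 also: the control signal comes from parental cells without the receptor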
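HEK 293 cells stably expressing TSHR and a cAMP-gated CNG channel; parental CNG-only cells as counterscreen. Cells preloaded 60 min with membrane potential dye plus 100 uM RO 20-1724, then compound 30 min; fluorescence read at 590 nm.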
Caspase-1 inhib: qHTS Assay for Allosteric/Competitive Inhibitors of Caspase-1; Potency, µM (titrated, usually from 57.5 µM), without a hit: at the top dose activity change, negative = inhibition, hits mostly inhibitors; P29466; AID 900, 2007; 0.03% of 75,000 active; Caspase-1 enzyme, Ac-WEHD-AFC fluorogenic rate;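 also: plate controls were vehicle for no effect and no substrate for full effect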
Target sequence (P29466 120-297 limits assumed): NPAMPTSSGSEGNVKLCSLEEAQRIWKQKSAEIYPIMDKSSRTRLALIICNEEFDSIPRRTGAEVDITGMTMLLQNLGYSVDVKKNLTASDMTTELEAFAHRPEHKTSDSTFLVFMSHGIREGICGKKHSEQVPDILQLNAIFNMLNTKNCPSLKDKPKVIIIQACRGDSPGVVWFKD
Target sequence (P29466 317-404 limits assumed): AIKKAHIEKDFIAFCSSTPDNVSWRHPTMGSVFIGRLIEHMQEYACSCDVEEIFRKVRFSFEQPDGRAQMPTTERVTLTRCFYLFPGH
HEK293 cAMP cs: qHTS Assay for Agonists of the Thyroid Stimulating Hormone Receptor: Activators of Intracellular cAMP Concentrations in Parental HEK 293; parental HEK293 CNG cAMP sensor, membrane potential fluorescence; Potency, µM (top dose mostly 57.1 µM), without a hit: at the top dose activation, most hits filed as activators; 2.5% of 73,000 active; AID 938, 2007; also: % of control where 0% means no effect; nearly all actives have a fitted effect of over 55% in size
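Parental HEK 293 cells stably expressing a cAMP-gated CNG channel were loaded with membrane potential dye containing 100 uM RO 20-1724 for 60 min. Compound added for 30 min; depolarization read as fluorescence intensity at 590 nm.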
Active calls of the source: *; ? = inconclusive; . = no result given; [ ] = another dose, or the depositor's remark. This is a sample that favours compounds with a hit; in the whole collection about 4.8% have one here. Unless noted, calls follow the shape of the dose curve; as a rule, active = well fitted curve in the direction sought with a large enough effect; inconclusive = small, poorly fitted or top-dose-only effect, or another doubt; inactive = no such curve, though single readings can be large; an effect the other way counts as inactive or inconclusive. Potency is read from the fitted curve at half-maximal effect.

SMILES	Casp7 inh	ERK AVP inh	ALOX15 inhib	TSHR agonist	Caspase-1 inhib	HEK293 cAMP cs
COCCn1c(=O)c(C)nc2cnc(Oc3cccc(Cl)c3)nc21	-14.6%	-3.8%	-3.3%	?	-9.0%	?
C=CC(C)(O)CCCC(C)CCCC(C)CCCC(C)C (stereo not given)	-4.0%	8.8%	10µM*	-5.7%	-4.5%	-3.8%
COC(=O)c1ccc(-n2nnnc2SCC(=O)Nc2cc(OC)ccc2OC)cc1	-2.1%	-19.9%	2.2%	?	0.3%	?
Cn1c(=O)[nH]c(=O)c2c1nc(N1CCCC1)n2CCCSc1nc2ccccc2o1	-0.9%	-16.7%	-2.3%	0.0%	0.6%	-5.9%
Cc1cc(C)cc(OCc2nnc(SCC(=O)c3ccccc3)o2)c1	-5.0%	-3.7%	-9.6%	?	0.4%	?
CC1(c2ccc3noc(-c4ccc(Cl)cc4)c3c2)OCCO1	-6.6%	15.8µM*	-6.4%	?	-7.0%	?
COC(=O)N1CCC[C@@]2(CCN(C(=O)Nc3cccc(F)c3)C2)C1	0.0%	14.9%	-3.0%	?	-3.6%	7.94µM*
Cc1cc(C(=O)CSc2nnc(-c3cccc(F)c3)n2N)c(C)n1Cc1ccc2c(c1)OCO2	-0.1%	-6.7%	-17.0%	?	-4.3%	10µM*
O=C(CCN1C(=O)COc2ccccc21)NCc1cccnc1	-0.1%	-2.8%	-5.1%	-3.3%	-1.4%	-0.1%
CN(Cc1ccco1)c1ncncc1-c1ccccc1Cl	-11.0%	-8.3%	-28.2%	-2.6%	-2.7%	4.5%
CC1=C(C#N)C(C)C2=C(CC(C)(C)CC2=O)N1 (stereo not given)	?	-3.0%	-4.2%	6.7%	.	0.6%
S=c1[nH]c2ccccc2s1	1.0%	14.2%	?	-4.4%	1.2%	7.3%
CCOC(=O)Nc1ccc2c(c1)N(C(=O)N(CC)CC)c1ccccc1CC2	-2.5%	6.2%	-12.2%[11.4 µM]	3.16µM*	-2.1%	5.9%[11.4 µM]
CCCn1c(=N)n(CC(O)COc2cccc(C)c2)c2ccccc21 (stereo not given)	0.2%	5.4%	-2.5%	?	0.2%	15.8µM*
CCOc1ccc(OCC(=O)c2c(O)c3ccccc3oc2=O)cc1	5.2%	50.4%	15.8µM*	1.5%[11.4 µM]	-7.3%	7.4%
c1cncc(-c2nc(NCc3cccs3)c3ccccc3n2)c1	-0.6%	-23.2%	4.3%	31.6µM*	0.6%	14.1%
COc1ccc(-n2nc3cc(C)c(N)c(Br)c3n2)cc1	-22.1%	31.6µM*	15.8µM*	-11.1%	?	-4.4%
CCCCNC(=O)CSc1nc2ccc(N3CCOCC3)cc2c(=O)n1CCc1ccccc1	-25.8%	16.9%	25.1µM*	-21.0%	?	1.0%
Cc1ccc2c(c1)[nH]c1c(N3CCN(Cc4ccc5c(c4)OCO5)CC3)ncnc12	-0.6%	13.0%	8.8%	?	-0.9%	?
CCCn1c(-c2ccc(F)cc2)nc2c(NCCCN(C)C)nc(C)nc21	0.6%	0.0%	-22.7%	?	0.6%	25.1µM*
Cc1cc(C(=O)NCc2ccccc2)no1	0.4%	3.8%	-1.8%	5.6%	-0.3%	0.5%
O=C(Nc1ccc(SC(F)F)cc1)c1ccc2nccnc2c1	1.1%	25.1µM*	-15.7%	0.3%	-0.6%	6.0%
O=C1C(CCC(O)c2ccc(F)cc2)C(c2ccc(O)cc2)N1c1ccc(F)cc1 (stereo not given)	-0.3%	4.5%	-7.5%	.	0.7%	.
Cc1ccc(C(=O)O)cc1	0.3%	8.0%	-1.7%	5.7%	-3.0%	13.7%
Cc1c(C(N)=O)sc(N)c1C(=O)OC(C)C	0.4%	-13.4%	4.8%	-8.1%	-3.2%	27.6%
SMILES	Casp7 inh	ERK AVP inh	ALOX15 inhib	TSHR agonist	Caspase-1 inhib	HEK293 cAMP cs
COCC(=O)N1CCC2(CCCN(Cc3cc(C(F)(F)F)cc(C(F)(F)F)c3)C2)CC1	-2.9%	-0.3%	1.4%	-2.4%	-3.1%	2.4%
Cc1cc(N2CCN(c3ccccn3)CC2)n2c(nc3ccccc32)c1C#N	-5.2%	-14.2%	-1.2%	?	-6.6%	2µM*
Cc1ccc(C)c2[nH]c(=O)c(CN(Cc3ccco3)C(=O)Nc3ccccc3)cc12	-3.5%	?	?	?	-0.8%	20µM*
c1ccc(CSc2nnc(-c3cccs3)n2Cc2ccco2)cc1	-1.2%	-14.6%	-5.6%	?	-2.4%	25.1µM*
COc1ccccc1N1CCN(c2nc(N)c(C#N)c(CC#N)c2C#N)CC1	-14.7%	?	1.3%	7.7%	-9.1%	9.7%
COC(=O)[C@@]1(Cc2ccc(OC)cc2)[C@H]2c3cc(C(=O)N4CCCC4)n(Cc4ccsc4Br)c3C[C@H]2CN1C(=O)c1ccccc1	-4.5%	-10.9%	.	?	-9.7%	2.51µM*
CCOC(=O)C1=C(C)OC(N)=C(C#N)C1c1cc2c(cc1Br)OCO2 (stereo not given)	-19.3%	12.9%	-26.7%	.	?	22.0%
CCN(CC)S(=O)(=O)c1cccc(-c2nnc(SC(C)C#N)n2Cc2ccccc2)c1 (stereo not given)	0.0%	-21.8%	3.9%	?	1.5%	25.1µM*
COc1ccc(CNc2cc(-c3ccccc3OC)ncn2)c(OC)c1	-5.9%	?	25.1µM*	?	-5.4%	?
CCCCOc1[nH]c2nc(-c3ccco3)n(Cc3ccco3)c(=N)c2c1C#N	-3.3%	8.8%	-8.2%	5.7%	-2.1%	3.4%
CCCCOC(=O)c1[nH]c2c(c1C)C(=O)CC(c1cc(OC)c(OC)c(OC)c1)C2 (stereo not given)	-5.2%	25.1µM*	-10.1%	?	-1.3%	?
Cc1ccc2[nH]c3c(=O)n(CCCN4CCOCC4)cnc3c2c1	1.2%	-7.3%	-4.4%	-7.0%	-0.6%	-1.0%
O=C(CSc1nnc(Cc2cccs2)n1C1CCCCC1)N1CCCc2ccccc21	-4.4%	-25.0%	-26.9%	?	3.3%	12.6µM*
O=C1[C@H]2[C@H]3[C@H](O)[C@H](O)C/C(=N/OC[C@@H](O)COCc4ccco4)[C@H]3CC[C@@H]2C(=O)N1C1CCCCC1	-2.1%[11.5 µM]	10.2%[11.5 µM]	3.2%[11.4 µM]	-6.4%[11.4 µM]	-1.8%[11.5 µM]	8.9%[11.4 µM]
CCOC(=O)c1c(C)[nH]c(C=Nc2ccccc2)c1O	-8.3%	-5.5%	5.01µM*	-1.0%	-5.5%	2.8%
N#CC1=C2SCN(c3ccccc3)CN2C(=O)CC1c1cccs1 (stereo not given)	-20.5%	-29.0%	3.98µM*	3.2%	-6.9%	16.0%
CCCn1c(SCc2ccc(Cl)cc2)nc2c1c(=O)[nH]c(=O)n2C	-0.1%	-22.0%	-19.8%	?	0.0%	?
